Out of some 69,000 compounds screened, about 8,600 (12%) showed an effect of 50% or more. The sample as a whole holds a higher share of strong results than the screen did.
Test system: Plasmodium berghei
Assay: Screen against P. berghei liver stage (PbLuc), transformed with Luciferase, at 10uM
Type: functional, HepG2
Conditions: tested at 10 uM

Structure (SMILES) | INHIBITION
CC(=O)NCCNC(=O)Nc1cc(C(C)(C)C)sc1C#N | 42.7%
CC(=O)N1CCC2(CC1)CN(CC1CC1)c1ccc(F)cc12 | 37.6%
CCNc1cc2c(nn1)CCN(C(=O)CC1CCCCC1)C2 | 30.2%
O=c1c2sccc2ncn1Cc1cc(C2CC2)[nH]n1 | 37.6%
COCc1nc(-c2ccnc(N3CCNCC3)n2)no1 | 38.3%
COCc1ccc(C(=O)N2CCOCC2c2ccc(C)o2)cc1 (stereo unspecified) | 1.2%
Cc1cnc(-c2nc(NC3CC3)ncc2-c2onc(C)c2C)cn1 | 0.301%
Cc1cc(NC(=O)CN2CCn3c(nnc3C(C)C)C2)n(C)n1 | 22.2%
O=C(NC1CC1)C1CCN(c2nc3nc[nH]c(=O)c3s2)CC1 | 50.2%
O=C(NC1CC1)[C@H]1CC[C@@H]2[C@@H](CCN2Cc2ccsc2)O1 | 20.9%
Cc1ccc(CN2CC[C@@H]3OCCN(Cc4ccncc4)[C@H]3CC2)s1 | 58.3%
CO[C@@H]1CCN(S(=O)(=O)c2cn(C)cn2)[C@H]1Cc1ccncc1 | 39.4%
Cc1ncc2c(c1-c1noc(-c3cscn3)n1)CCNC2 | 58.8%
Cc1c(C(=O)NCC(C)C)nnn1-c1cccc2c1CCN(C(C)C)C2 | 38%
Cc1nc(CN(C)C2CCN(CC(=O)N3CCOCC3)C2)no1 (stereo unspecified) | 17.3%
NC(=O)CN1CCC(c2cncc(-c3cccc(Cl)c3)n2)CC1 | -40.6%

Structure (SMILES) | INHIBITION
N#CCCN(Cc1ccccn1)Cn1cc(Cl)cn1 | 46.4%
CCc1nc(C2CCCN2CC(=O)NCCOc2ccccc2)no1 (stereo unspecified) | -2.95%
O=C1[C@H]2CN(CC3CCOCC3)C[C@H]2CN1Cc1cccc(F)c1 | -53.6%
Cc1csc(N2CCCN(CCC(=O)NC(N)=O)CC2)n1 | 9.54%
COCCN1CCC12CCN(C(=O)c1ccsc1)CC2 | -20.8%
CC(C)c1noc(CN2CCN(C(=O)OC(C)(C)C)C(C)C2)n1 (stereo unspecified) | 33.6%
COCCN1CCCC1c1nccnc1Nc1ncc(C)s1 (stereo unspecified) | 8.53%
Cc1cc(C)c2cc(CNC(C)C)c3nn(C)c(=O)n3c2c1 | 64.9%
COCCNC(=O)c1ccnn1-c1ccc2ccccn12 | 39.3%
CCN(CC)C(=O)CS(=O)(=O)c1cc(OC)c(OC)cc1C | -48.3%
N[C@@H]1CCC[C@@H](Oc2ccc(F)cc2Oc2cccc(F)c2)[C@@H]1O | 23.2%
COCC1COCCC12CCN(S(=O)(=O)c1cccnc1)CC2 (stereo unspecified) | 36.5%
CCn1ncnc1CN1CCc2[nH]cnc2C1Cc1ccccc1 (stereo unspecified) | -56.1%
O=C(NC1CC1)C1CCc2nnc(C3CC3)n21 (stereo unspecified) | 53.2%
O=C(c1ccc(N2CCCC2)nn1)N1CCCC(n2ccnc2)C1 (stereo unspecified) | 29.2%

Source: ChEMBL document CHEMBL4513216, “Probing the Open Global Health Chemical Diversity Library for Multistage-Active Starting Points for Next-Generation Antimalarials” (ACS Infect Dis, 2020)
